Holding throughout (experiment): NCI-60 one-dose screen, 48 h (100 = growth as untreated, 0 = no growth, -100 = all killed)
The test system of one test is BT-549 breast. To be noted: 10 µM.
The next test has as its system MDA-MB-435 melanoma. Particulars: 10 µM.
The subject of a further test is MCF7 breast. To be noted: 10 µM unless noted.
A further test deals with HCT-116 colon. To be noted: 10 µM.
The next test concerns HCC-2998 colon. To be noted: 10 µM.
In another test the test system is KM12 colon. To be noted: 10 µM.
The test system of the next test is SW-620 colon. Particulars: 10 µM.

This note sets out measurements from PubChem BioAssay (NCI).

About 83,000 compounds went through this panel and 20% of them were active in at least one assay; those are over-represented in the sample as a whole.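 The test compound was applied at a single concentration to cells in 96-well plates for 48 hours, and percent growth was recorded.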 Unmarked numbers belong to inactive results. Activity calls are given as the source filed them. The calls were made as follows: active = growth percent below 10; inactive = the rest.

Turning to `Cc1cc(NC(=O)CSCC(=O)O)no1`, the growth in the test on BT-549 breast was 98.7%; in the test with MDA-MB-435 melanoma, 105%; with MCF7 breast, 91.9%; in the test on HCT-116 colon it was 101%; in the test with HCC-2998 colon, 113%; with KM12 colon, 107%.

In the case of `CC(C)NC(=O)OCc1c(COC(=O)NC(C)C)c(-c2ccc(Cl)c(Cl)c2)n2c1SCC2`, the growth in the test with BT-549 breast is 21.7%; with MDA-MB-435 melanoma, 67.2%; in the test with SW-620 colon, 44.8%; in the test on MCF7 breast, 32.2%; in the test with HCT-116 colon, 29.9%; with HCC-2998 colon it was 72.8%. In addition, the growth in the test on KM12 colon is 77.6%.

Consider `OCC1OC(OC2C(O)C(CO)OC2(CO)OC2OC(CO)C(O)C(O)C2O)C(O)C(O)C1O` (stereo not drawn), for which the growth in the test on BT-549 breast was 105%; with MDA-MB-435 melanoma, 111%; in the test on SW-620 colon it was 111%; in the test on MCF7 breast it was 95%; in the test on HCT-116 colon, 97.8%; with KM12 colon, 109%.

Turning to `O=C1Cc2ccccc2C(=O)O1`, the growth is 101% in the test with BT-549 breast; 107% with MDA-MB-435 melanoma; 105% in the test on SW-620 colon; 102% with MCF7 breast; 98.2% in the test on HCT-116 colon; 112% in the test on HCC-2998 colon. In addition, in the test with KM12 colon, the growth was 115%.

As to `Cc1cc2nc(CC(=O)c3ccccc3)c(=O)[nH]c2cc1C`, the growth in the test with BT-549 breast was 89.6%; in the test on MDA-MB-435 melanoma, 106%; in the test on SW-620 colon, 94.3%; with MCF7 breast it was 78.1%; in the test with HCT-116 colon, 80.3%; in the test on KM12 colon it was 100%.

`CN(C)CCN(C)CC(C)(C)C(=O)/C=C/c1ccc(Cl)cc1`: the growth was -34.5% (active) in the test on BT-549 breast; 0.434% (active) in the test with MDA-MB-435 melanoma; -24.2% (active) in the test with SW-620 colon; -8.84% (active) in the test on MCF7 breast; -92.1% (active) with HCT-116 colon; -92.9% (active) with HCC-2998 colon. Moreover, in the test with KM12 colon, the growth is -23.7% (active).

Turning to `c1csc(-c2cc(-c3cc(-c4cccs4)[nH]n3)n[nH]2)c1`, the growth was 90.7% in the test on BT-549 breast; 114% in the test on MDA-MB-435 melanoma; 104% in the test with SW-620 colon; 75.5% with MCF7 breast; 91.4% in the test on HCT-116 colon; 111% with HCC-2998 colon. For the same molecule, the growth with KM12 colon was 105%.

Take `Cc1nc2ccccc2c(C(=O)O)c1O`: the growth is 112% in the test on MDA-MB-435 melanoma; 110% in the test on SW-620 colon; 103% in the test with MCF7 breast; 88.3% with HCT-116 colon; 120% in the test on KM12 colon.

As for `COc1ccccc1NC(=O)C1=C(C)NC(C)=C(C(=O)Nc2ccccc2OC)C1c1cccc([N+](=O)[O-])c1`, the growth in the test with BT-549 breast was 73.6%; with MDA-MB-435 melanoma, 75.4%; with MCF7 breast, 47.8%; with HCT-116 colon, 44.9%; in the test with HCC-2998 colon, 76.9%; in the test on KM12 colon, 67.3%.

Turning to `Cc1c(C(=O)O)c(=O)n(-c2ccccc2)n1C`, the growth in the test with BT-549 breast is 114%; with MDA-MB-435 melanoma, 107%; in the test with MCF7 breast it was 112%; in the test on HCT-116 colon, 113%; with HCC-2998 colon, 106%; in the test on KM12 colon it was 120%.

Regarding `Brc1cnc2ccccc2c1`, the growth in the test with BT-549 breast was 103%; with MDA-MB-435 melanoma it was 105%; with SW-620 colon, 95.8%; in the test on MCF7 breast, 101%; in the test on HCT-116 colon, 106%; in the test with HCC-2998 colon, 100%. Also, in the test on KM12 colon, the growth is 100%.

Regarding `CC(=O)Nc1cccc(Cl)c1C`, the growth was 94.8% in the test with MDA-MB-435 melanoma; 101% in the test on SW-620 colon; 105% in the test on MCF7 breast; 103% in the test on HCT-116 colon; 107% with HCC-2998 colon; 98.9% in the test on KM12 colon.

Turning to `c1ccc2c(c1)Sc1ccccc1S2`, the growth with BT-549 breast was 97.5%; in the test on MDA-MB-435 melanoma it was 110%; with MCF7 breast, 95.7%; in the test on HCT-116 colon, 106%; in the test with HCC-2998 colon, 92.5%; in the test with KM12 colon, 108%.

For `c1ccc(Sc2ccccc2)cc1`, the growth is 100% in the test on BT-549 breast; 99.6% in the test with MDA-MB-435 melanoma; 107% in the test on SW-620 colon; 97.6% with MCF7 breast; 110% with HCT-116 colon; 105% in the test with HCC-2998 colon. Also, the growth in the test on KM12 colon was 102%.

For `COC(=O)C(C)Oc1ccc(OC#N)cc1` (stereo not drawn), the growth was 120% in the test with BT-549 breast; 102% in the test with MDA-MB-435 melanoma; 98% in the test with MCF7 breast; 108% in the test with HCT-116 colon; 105% with HCC-2998 colon; 99.8% in the test with KM12 colon.

Consider `CC1CCCCN1C(=S)Nc1ccc(S(=O)(=O)N2CCCCC2)cc1` (stereo not drawn), for which the growth is 93.4% in the test with BT-549 breast; 96.3% in the test with MDA-MB-435 melanoma; 93.2% in the test on SW-620 colon; 102% in the test on MCF7 breast; 91.5% in the test on HCT-116 colon; 97.1% in the test on KM12 colon.

`COc1ccc(C(O)c2ccccc2)cc1` (stereo not drawn): the growth was 121% in the test on BT-549 breast; 102% in the test on MDA-MB-435 melanoma; 90.3% with SW-620 colon; 97.5% in the test with MCF7 breast; 110% in the test on HCT-116 colon; 93.7% in the test with KM12 colon.

Consider `Nc1nc2c(c(-c3nc(N)nc4c3CCc3ccccc3-4)n1)CCc1ccccc1-2`, for which the growth with BT-549 breast was 109%; in the test with MDA-MB-435 melanoma it was 109%; in the test on SW-620 colon it was 101%; with MCF7 breast, 95.4%; in the test on HCT-116 colon, 105%; with HCC-2998 colon, 114%. Further, in the test with KM12 colon, the growth was 105%.

`O=c1[nH]c(O)c(/C=C2/C=Nc3ccccc32)[nH]1`: the growth with BT-549 breast was 107%; in the test with MDA-MB-435 melanoma, 102%; with SW-620 colon it was 104%; with MCF7 breast, 56.3%; in the test with HCT-116 colon it was 96.4%; in the test with KM12 colon, 88.4%.

For `COc1ccc2c(c1)CCc1c-2n[nH]c1-c1[nH]nc2c1CCc1cc(OC)ccc1-2`, the growth in the test on BT-549 breast is 54.6%; with MDA-MB-435 melanoma, -5.37% (active); in the test on SW-620 colon it was 45%; in the test on MCF7 breast, 12.6%; in the test on HCT-116 colon, 32.4%; with HCC-2998 colon, 80.9%. Moreover, in the test with KM12 colon, the growth is 47.6%.

Turning to `NCCCN`, the growth is 106% with BT-549 breast; 109% in the test on MDA-MB-435 melanoma; 104% with SW-620 colon; 96.7% in the test with MCF7 breast; 109% in the test on HCT-116 colon; 107% with KM12 colon.
